Compound activity: PubChem, National Center for Advancing Translational Sciences (NCATS)
WRN inhibitor: qHTS for Inhibitors of WRN Helicase | Potency, µM (series often up to 114 µM), hits mostly inhibitors | AID 651768, 2012 | WRN helicase unwinding, fluorescent forked duplex, kinetic | 360,000 tested, 0.46% active; further: nearly all actives have a fitted effect of over 55% in size
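WRN at 20 nM final was preincubated with compound for 15 min at room temperature; reaction started with 100 nM forked duplex oligonucleotide carrying fluorophore and quencher plus 2 mM ATP (final). Unwinding followed kinetically by red fluorescence (ex 525/em 598 nm).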
Pol eta inh: qHTS for Inhibitors of Polymerase Eta. Potency, µM (doses to about 114 µM), actives largely listed as inhibitors. AID 588591, 2011. DNA polymerase eta (Homo sapiens), Q9Y253. recombinant Pol eta, fluorescent DNA replication assay. 390,000 tested, 1.2% active
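Fluorescent replication assay: 50 nM final substrate added after a 15 min room-temperature compound preincubation with 10 nM enzyme. Signal taken at 0 min and again at 10 min.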
POLI inh: qHTS for Inhibitors of Polymerase Iota. 390,000 tested, 1% active. Potency, µM (highest dose often 115 µM), usual class: inhibitors. Pol iota fluorescent replication assay, 10 min
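Fluorescent replication assay read twice, at 0 min and 10 min after adding 50 nM (final) substrate. Enzyme (10 nM) and compounds were first incubated 15 min at room temperature; enzyme-free buffer wells were negative controls.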
PI5P4K alpha inh: qHTS for Inhibitors of phosphatidylinositol 5-phosphate 4-kinase (PI5P4K); PI5P4Kalpha enzyme, ADP-Glo luminescence, 60 min; active compounds read low; max response, %; 330,000 tested, 1.2% active; active means max response of -50% or lower; inconclusive means between -30% and -50%; inactive means -30% or higher; further: value at the top dose of about 77 µM
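Human PI5P4Kalpha with substrate in 0.038 M HEPES pH 7.4, 0.28 mM EGTA, 0.1% CHAPS, 5% DMSO; reaction started with 5 microM ATP (final), 60 min at room temperature. ADP formed read by ADP-Glo luminescence.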
Pol kappa inh: qHTS for Inhibitors of Polymerase Kappa. DNA polymerase kappa (Homo sapiens), Q9UBT6. Potency, µM (series often up to 107 µM), hits mostly inhibitors. 400,000 tested, 0.53% active. purified Pol kappa, fluorescent DNA synthesis assay, 10 min. AID 588579, 2011
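Pol kappa 10 nM + cpd, 15 min RT; start w/ substrate 50 nM final; fluorescence kinetic read, 0 and 10 min. Neg ctrl: buffer, no enzyme.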
Pol beta inh: qHTS Assay for Inhibitors of DNA Polymerase Beta | P06746 | Pol beta primer extension/strand displacement, fluorescence kinetic | Potency, µM (top dose mostly 114 µM), hits mostly inhibitors | 340,000 tested, 1.3% active | AID 485314, 2010
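Enzyme-only controls used 10 nM Pol beta; buffer lacking enzyme served as negative control. Compound preincubated 15 min, then 50 nM substrate added; 0 and 10 min reads at room temperature.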
A number is an active result; 0 = inactive; ? = inconclusive; - = no result shown; ! = not active in a repeat; [ ] = dose if it differs, or a comment. Shown are actives, neighbours in structure and some others; about 2.8% of the full set was active somewhere. Unless noted, the call rests on the fitted dose curve; in most records, active means well fitted curve in the direction sought with a large enough effect; inconclusive means small, poorly fitted or top-dose-only effect, or another doubt; inactive means no such curve, though single readings can be large; an effect the other way counts as inactive or inconclusive.

SMILES	WRN inhibitor	Pol eta inh	POLI inh	PI5P4K alpha inh	Pol kappa inh	Pol beta inh
O=[N+]([O-])c1ccc(/C=C/C2=NN(c3ccccc3)C(c3ccco3)C2)o1 (centres undefined)	?	?	?	-62	?	?
O=C1c2cccc3cccc(c23)C(=O)C1(O)O	20µM	0	0	?	0	-
Cc1ccc([N+](=O)[O-])cc1S(=O)(=O)Nc1ccc(C(=O)NCC2CCCO2)cc1 (centres undefined)	0	79µM	?	0	0	-
CCOc1ccc(-c2cc(-c3nc(-c4cc(OC)c(OC)c(OC)c4)no3)[nH]n2)cc1Cl	-	0	0	-	0	0
CCN(CC)c1ccc(C(=O)OCC(=O)Nc2cc(C)on2)cc1	0	0	0	0	0	-
NNC(=O)c1csc(-c2cccc(C(F)(F)F)c2)n1	0	0	0	0	0	0
CS(=O)(=O)N1CCC2(CC1)CN(c1cccc(-c3ccccc3)c1)C2	-	-	-	-	0	-
COc1cccc(C(O)c2nc(-c3cccc(CO)c3)cs2)c1 (centres undefined)	0	-	-	0	-	-
CCOC(=O)Cc1nnc(NC(=O)c2ncn[nH]2)s1	0	0	7.1µM	0	0	0
Cc1ccc(/C=C/c2nc3ccccc3n2S(=O)(=O)c2cccc(Cl)c2)cc1	-	0	0	-	0	0
Cc1ccc2nc(C)c(CN3CCN(c4ccc([N+](=O)[O-])cc4Cl)CC3)n2c1	-	-	-	-	-	0
Cc1cc(C)c(S(=O)(=O)Nc2ccc3oc4c(c3c2)C(=O)CC(C)(C)C4)cc1C	-	0	79µM	-	0	0
C/C(N)=C(/C#N)C(=O)CSc1nnc(COc2ccccc2Cl)o1	0[11.6 µM]	?	89µM	?	0	40µM
Cn1c(N)c(C(=O)COC(=O)C2Cc3ccccc3CN2S(C)(=O)=O)c(=O)n(C)c1=O (centres undefined)	?	13µM	-	-61	-	-
Cc1ccc(S(=O)(=O)c2cc(Nc3ccccc3)ccc2O)cc1	0	0	50.1µM	0	39.8µM	-
O=c1nc(/C=C/c2cc([N+](=O)[O-])ccc2Cl)cc(C(F)(F)F)[nH]1	0	22µM	?	0	0	0
O=C(O)c1cccc(N/N=C/c2cc(Br)cc(Br)c2O)c1	?	?	?	0	?	?
CCCCc1ccc(-c2ccc(C)cc2O)nc1	0	0	0	0	0	28µM
O=C(CNC(=O)c1ccc(F)cc1)N/N=C/c1cc(Br)ccc1OC(=O)/C=C/c1ccco1	0[11.6 µM]	56µM	?	0	0	?
S=c1nc(C2CCCCC2)[nH]c2ccccc12	0	0	0	0	0	0
COCCn1c(=O)c(-c2cc(F)cc(F)c2)nc2cnc(Oc3cccc(Cl)c3)nc21	-	-	-	-	0	-
O=C(O)CN1C(=O)/C(=C\c2cc(Br)ccc2OCc2ccccc2Cl)SC1=S	56.2µM	39.8µM	?	0	0	31.6µM
Cc1ccccc1NC(=O)CN1C(=O)S/C(=C/c2cccnc2)C1=O	0	0	0	0	0	0
O=S(=O)(c1cccc2ccccc12)N1CCCCC1	0	0	0	0	0	0
Nc1c(C(=O)Nc2ccc(S(=O)(=O)N3CCCC3)cc2)sc2nc3cc4c(cc3cc12)CCC4	0	0	0	?	0	0
CCN(CC)C(=O)Nc1c(C)n(C)n(-c2ccccc2)c1=O	0	0	0	0	0	0
Cc1cc(C)cc(OCC(=O)N/N=C/c2ccco2)c1	0	0	0	0	0	0
CCOc1ccc2nc3cc(N=Nc4ccc(N)nc4N)ccc3c(N)c2c1	?	45µM	?	?	?	-
COc1cc(/C=C/c2cc[n+](C)cc2)ccc1OCC(=O)Nc1ccc(Cl)c(Cl)c1	0[11.6 µM]	89µM	0	0	0	56µM
O=C(NCc1ccco1)C1Cc2ccccc2CN1C(=O)c1ccco1 (centres undefined)	0[11.6 µM]	31.6µM	31.6µM	?	?	22.4µM
